Records with an inconclusive call do not appear. Active and inactive are the calls of the source. Calls come from the whole dose curve; as a rule, active = well fitted curve in the direction sought with a large enough effect; inconclusive = small, poorly fitted or top-dose-only effect, or another doubt; inactive = no such curve, though single readings can be large; an effect the other way counts as inactive or inconclusive.
Assays:
NIH3T3 = experiment: qHTS assay to identify novel small-molecules to repurpose for Merkel cell carcinoma treatment (AID 1296009); conditions: MCC and control cell lines, CellTiter-Glo viability, 72 h; at 44.8 µM (top of the series) unless noted; note: nearly all actives have a fitted effect of over 60% in size
How it was run: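 Viability readout: ATP luminescence (CellTiter-Glo) after 72 hr drug exposure at 37 degree celsius. Dose-response format was 8 points for NPC and 11 points for MIPE; data normalized to in-plate controls.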

C33A = experiment: Primary qHTS to identify gynecologic anti-cancer compounds using libraries of approved drugs and bioactive compounds (AID 1345084); conditions: Gynecologic cancer cell panel viability, ATPlite luminescence, 48 h; series mostly up to 57.5 µM; note: % is set by controls: 0 for no effect and ±100 for the full control effect; nearly all actives have a fitted effect of over 55% in size
How it was run: (§1)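 Five-concentration response, 48 h; readout is ATP-driven luciferase luminescence.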

CAOV3 = experiment: as above; conditions: Gynecologic cancer cell panel viability, ATPlite luminescence, 48 h; series mostly up to 57.5 µM
How it was run: as §1

CASKI = experiment: as above; conditions: Gynecologic cancer cell panel viability, ATPlite luminescence, 48 h; series mostly up to 57.5 µM
How it was run: as §1

Es-2 = experiment: as above; conditions: Gynecologic cancer cell panel viability, ATPlite luminescence, 48 h; series mostly up to 57.5 µM
How it was run: as §1

HeLa = experiment: as above; conditions: Gynecologic cancer cell panel viability, ATPlite luminescence, 48 h; series mostly up to 57.5 µM
How it was run: as §1

Hek293T = experiment: as above; conditions: Gynecologic cancer cell panel viability, ATPlite luminescence, 48 h, control line for the selectivity index; series mostly up to 57.5 µM
How it was run: as §1

JEG-3 = experiment: as above; conditions: Gynecologic cancer cell panel viability, ATPlite luminescence, 48 h; series mostly up to 57.5 µM
How it was run: as §1

OV90 = experiment: as above; conditions: Gynecologic cancer cell panel viability, ATPlite luminescence, 48 h; series mostly up to 57.5 µM
How it was run: as §1

PA-1 = experiment: as above; conditions: Gynecologic cancer cell panel viability, ATPlite luminescence, 48 h; series mostly up to 57.5 µM
How it was run: as §1

SKOV3 = experiment: as above; conditions: Gynecologic cancer cell panel viability, ATPlite luminescence, 48 h; series mostly up to 57.5 µM
How it was run: as §1

Tov-21-G = experiment: as above; conditions: Gynecologic cancer cell panel viability, ATPlite luminescence, 48 h; series mostly up to 57.5 µM
How it was run: as §1

Tov112D = experiment: as above; conditions: Gynecologic cancer cell panel viability, ATPlite luminescence, 48 h; series mostly up to 57.5 µM
How it was run: as §1

COC(=O)C1=COC(O[C@@H]2O[C@H](CO)[C@@H](O)[C@H](O)[C@H]2O)/C(=C\COC(=O)/C=C/c2ccccc2)C1CC(=O)OCCc1ccc(O)cc1 (stereo partly specified)
inactive: outcome (NIH3T3) inactive [at 17.4 µM] | Potency (C33A) | Potency (CAOV3) | outcome (CASKI) | Potency (Es-2) | Potency (HeLa) | Potency (Hek293T) | Potency (JEG-3) | Potency (OV90) | Potency (PA-1) | Potency (SKOV3) | Potency (Tov-21-G) | Potency (Tov112D)

CC(O)/C=C/C1(O)C(C)C(O)C(O[C@@H]2O[C@H](CO)[C@@H](O)[C@H](O)[C@H]2O)CC1(C)C (stereo partly specified)
inactive: outcome (NIH3T3) inactive [at 17.4 µM] | Potency (C33A) | Potency (CAOV3) | outcome (CASKI) | Potency (Es-2) | Potency (HeLa) | Potency (Hek293T) | Potency (JEG-3) | Potency (OV90) | Potency (PA-1) | Potency (SKOV3) | Potency (Tov-21-G) | Potency (Tov112D)

C[C@]12CCC[C@](C)(C(=O)O)C1CCC13CC(CO)C(CCC12)C3 (stereo partly specified)
inactive: outcome (NIH3T3) | Potency (C33A) | Potency (CAOV3) | outcome (CASKI) | Potency (Es-2) | Potency (HeLa) | Potency (Hek293T) | Potency (JEG-3) | Potency (OV90) | Potency (PA-1) | Potency (SKOV3) | Potency (Tov-21-G) | Potency (Tov112D)

CC1=CC(=O)C(=C(C)C)CC2C(C)(O)CCC12O (stereo unspecified)
inactive: outcome (NIH3T3) | Potency (C33A) | Potency (CAOV3) | outcome (CASKI) | Potency (Es-2) | Potency (HeLa) | Potency (Hek293T) | Potency (JEG-3) | Potency (OV90) | Potency (PA-1) | Potency (SKOV3) | Potency (Tov-21-G) | Potency (Tov112D)

C[C@@H]1CC2OC(=O)C3=C2C(CCC3O)[C@@]12C[C@@H](c1ccoc1)OC2=O (stereo partly specified)
inactive: outcome (NIH3T3) | Potency (C33A) | Potency (CAOV3) | outcome (CASKI) | Potency (Es-2) | Potency (HeLa) | Potency (Hek293T) | Potency (JEG-3) | Potency (OV90) | Potency (PA-1) | Potency (SKOV3) | Potency (Tov-21-G) | Potency (Tov112D)

C[C@]1(OC(=O)/C=C/c2ccc(O)cc2)C[C@@H](O)[C@]2(O)C=CO[C@@H](O[C@@H]3O[C@H](CO)[C@@H](O)[C@H](O)[C@H]3O)C12 (stereo partly specified)
inactive: outcome (NIH3T3) inactive [at 17.4 µM] | Potency (C33A) | Potency (CAOV3) | outcome (CASKI) | Potency (Es-2) | Potency (HeLa) | Potency (Hek293T) | Potency (JEG-3) | Potency (OV90) | Potency (PA-1) | Potency (SKOV3) | Potency (Tov-21-G) | Potency (Tov112D)

COc1ccc(C2(O)c3ccccc3NC(=O)C2OC)cc1 (stereo unspecified)
inactive: outcome (NIH3T3) | Potency (C33A) | Potency (CAOV3) | outcome (CASKI) | Potency (Es-2) | Potency (HeLa) | Potency (Hek293T) | Potency (JEG-3) | Potency (OV90) | Potency (PA-1) | Potency (SKOV3) | Potency (Tov-21-G) | Potency (Tov112D)

CC(C(=O)Nc1cc(C#N)ccc1CCCC(=O)O)c1ccc(F)c2ccccc12 (stereo unspecified)
inactive: outcome (NIH3T3) | Potency (C33A) | Potency (CAOV3) | outcome (CASKI) | Potency (Es-2) | Potency (HeLa) | Potency (Hek293T) | Potency (JEG-3) | Potency (OV90) | Potency (PA-1) | Potency (SKOV3) | Potency (Tov-21-G) | Potency (Tov112D)

CN1CCN(c2nc(-c3ccc(C(=O)NC4(C(=O)NCC#N)CCCCC4)cc3)cs2)CC1
inactive: outcome (NIH3T3) | Potency (C33A) | Potency (CAOV3) | outcome (CASKI) | Potency (Es-2) | Potency (HeLa) | Potency (Hek293T) | Potency (JEG-3) | Potency (OV90) | Potency (PA-1) | Potency (SKOV3) | Potency (Tov-21-G) | Potency (Tov112D)

CC(C)=CCC[C@@](C)(O)[C@H]1CC[C@]2(C)[C@@H]1[C@H](O)CC1[C@@]3(C)CC[C@H](O[C@@H]4O[C@H](CO)[C@@H](O)[C@H](O)[C@H]4O[C@@H]4O[C@H](CO)[C@@H](O)[C@H](O)[C@H]4O)C(C)(C)[C@@H]3CC[C@]12C (stereo partly specified)
inactive: outcome (NIH3T3) inactive [at 17.4 µM] | Potency (C33A) | Potency (CAOV3) | outcome (CASKI) | Potency (Es-2) | Potency (HeLa) | Potency (Hek293T) | Potency (JEG-3) | Potency (OV90) | Potency (PA-1) | Potency (SKOV3) | Potency (Tov-21-G) | Potency (Tov112D)

COc1cc(Nc2nc3c(s2)CCCC3c2ccccc2)ccc1-n1cnc(C)c1 (stereo unspecified)
inactive: outcome (NIH3T3) inactive [at 9.27 µM] | activity change, negative = cytotoxicity (C33A) 6.98% [at 11.6 µM] | activity change, negative = cytotoxicity (CAOV3) 6.61% [at 11.6 µM] | activity change, negative = cytotoxicity (CASKI) 15.8% [at 11.6 µM] | activity change, negative = cytotoxicity (Es-2) 3.55% [at 11.6 µM] | activity change, negative = cytotoxicity (HeLa) -6.36% [at 11.6 µM] | activity change, negative = cytotoxicity (Hek293T) 8.6% [at 11.6 µM] | activity change, negative = cytotoxicity (JEG-3) 2.94% [at 11.6 µM] | activity change, negative = cytotoxicity (OV90) 7.49% [at 11.6 µM] | activity change, negative = cytotoxicity (PA-1) 7.13% [at 11.6 µM] | activity change, negative = cytotoxicity (SKOV3) 7.37% [at 11.6 µM] | activity change, negative = cytotoxicity (Tov-21-G) 9.24% [at 11.6 µM] | activity change, negative = cytotoxicity (Tov112D) 0.142% [at 11.6 µM]

C[C@H](O)C(O)(C(=O)OCc1ccccc1NC(=O)CCC(N)C(=O)O)[C@H](C)O (stereo partly specified)
inactive: outcome (NIH3T3) inactive [at 17.4 µM] | Potency (C33A) | Potency (CAOV3) | outcome (CASKI) | Potency (Es-2) | Potency (HeLa) | Potency (Hek293T) | Potency (JEG-3) | Potency (OV90) | Potency (PA-1) | Potency (SKOV3) | Potency (Tov-21-G) | Potency (Tov112D)
